# From PubChem BioAssay (NCI)
# This is part of a sample that, as a whole, favours compounds with a hit. Of some 83,000 tested, about 20% had one in any assay.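 Testing used 96-well plates and a 48-hour single-concentration exposure. Example: -40 means 40% of the starting cells died.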 A number with no mark means an inactive call. Calls of active or inactive are those of the source. The calls were made as follows: active = growth percent below 10; inactive = the rest.
# Test system: K-562 leukemia
# Assay: NCI-60 one-dose screen, 48 h (100 = growth as untreated, 0 = no growth, -100 = all killed)
# Settings: 10 µM unless noted
row,Structure (SMILES),growth
1,O=C(O)c1ccc(-n2c(=O)c3ccccc3c3ccccc3c2=O)cc1,103%
2,Cc1nn(-c2ccc(Cl)cc2)c(=O)n1CCOc1ccccc1Cl,96.8%
3,CC(C)(C)OC(=O)N[C@@H](Cc1ccccc1)C(=O)N(Cc1ccccc1)C1(C(=O)NCc2ccccc2)CCN(Cc2ccccc2)CC1,11%
4,COc1ccc(C(=O)c2cc(OC)c(OC)c(OC)c2)cc1/C=C/C(=O)c1ccc(OC)c(OC)c1,12.3%
5,CCCCNC(=O)NS(=O)(=O)c1ccc(N2N=C(c3ccc(C)cc3C)CC2c2ccc(OC)cc2)cc1 (configuration not stated),58.9%

# Test system: MALME-3M melanoma
# Assay: as above
# Settings: 10 µM unless noted
row,Structure (SMILES),growth
1,C[C@]12CC[C@@H]3c4cc(O)c(O)cc4CC[C@H]3[C@@H]1CC[C@@H]2O,16.8%
2,CCCOC(=O)C1(O)CCCC1,96.3%
3,COC1=CC(c2ccc[nH]2)=N/C1=C\c1[nH]c(C)c(C(=O)CCCCC(=O)NCc2ccccc2)c1C,76.7%
4,O=C(NNC(=S)Nc1ccccc1)c1ccccn1,24.2%
5,COc1cc(NC(=O)CCl)ccc(=O)c1,87.7%
6,COc1ccc(S(=O)(=O)N2CCN(c3cc4c(cc3F)c(=O)c(C(=O)O)cn4C3CC3)CC2)c(OC)c1,98%
7,COc1ccc(Cn2cc(COc3cc(/C=C/C(=O)c4cc(OC)c(OC)c(OC)c4)ccc3OC)nn2)cc1,101%
8,COc1cc(C(=O)OCCCCCCCCCCC[P+](c2ccccc2)(c2ccccc2)c2ccccc2)ccc1O,-77.4% (active)
9,CC(C(=O)n1cc(-c2ccccc2)c(-c2ccccc2)c1)c1ccccc1 (configuration not stated),108%
10,C=CCOc1cccc(/C=C/C(=O)c2sc(Nc3cccnc3)nc2C)c1,94.6%
11,O=C(CCCn1c(=O)c2sc3ccccc3c2n2nnc(-c3ccccc3)c12)NCCc1cnc[nH]1,-72.2% (active)
12,CCC1CCc2nc3sc(C(=O)Nc4cccc(C)c4)c(N)c3cc2C1 (configuration not stated),47.4%
13,Cc1cccc(NC(=O)c2sc3nc4c(cc3c2N)CCCC4)c1,24.9%
14,COc1ccc(-c2cn[nH]c2-c2cc(OC)c3c(c2)OCCO3)cc1,97.9%
15,CC(C)C[C@H](NC(=O)Cn1ccc(NCc2ccccc2)cc1=O)B(O)O,-21.2% (active)
16,CC[C@H](C)[C@H]1NC(=O)[C@@H](N[C@](C)(O)[C@@H](N)CC(C)C)[C@@H](C)OC(=O)[C@H](Cc2ccc(OC)cc2)N(C)C(=O)[C@@H]2CCCN2C(=O)[C@H](CC(C)C)NC(=O)[C@@H](C)C(=O)[C@H](C(C)C)OC(=O)C[C@@H]1O,-21.4% (active)
17,CCNC(=O)C1CCCN1C(=O)C(CCCN=C(N)N)NC(=O)C(CC(C)C)NC(=O)C(CC(C)C)NC(=O)C(Cc1ccc(O)cc1)NC(=O)C(CO)NC(=O)C(Cc1c[nH]c2ccccc12)NC(=O)C(Cc1cnc[nH]1)NC(=O)C1CCC(=O)N1 (configuration not stated),122%
18,COC(=O)c1cc(-c2cccs2)c(C#N)c(N)c1C#N,116%
19,O=C1N=C(c2c(-c3[nH]c(=O)c4ccc(Br)cc4c3O)c(O)c3ccccc3c2O)C(=O)c2cc(Br)ccc21,-74.3% (active)
20,CC[C@]1(O)C[C@@H]2CN(Cc3c([nH]c4ccccc34)[C@@](C(=O)OC)(c3cc4c(cc3OC)N(C)[C@H]3[C@@](O)(C(=O)OC)[C@H](OC(C)=O)[C@]5(CC)[C@@H]6C[C@@H]6CN6CC[C@]43[C@@H]65)C2)C1,38%
21,CCOC(=O)[C@H](CSSc1ncnc2cc[nH]c12)NC(=O)[C@@H](C)c1ccc2cc(OC)ccc2c1,56.2%
22,Cc1nc(Nc2cccnc2)sc1C(=O)/C=C/c1ccc(F)cc1,88.1%
23,COc1ccc(C2=CC(c3ccc(Oc4ccnc5cc(Cl)ccc45)c(OC)c3)c3c(nc(OC)[nH]c3=O)N2)cc1 (configuration not stated),78.5%
24,COc1ccccc1CNCCCN1C(=O)c2ccc3c4c(ccc(c24)C1=O)C(=O)N(CCCNCCCCNCCCCN)C3=O,-83.9% (active)
25,Cc1cc(C)c(S(=O)(=O)N2CCN(c3cc4c(cc3F)c(=O)c(C(=O)O)cn4C3CC3)CC2)c(C)c1,59.7%
26,COc1ccc(C(=O)/C=C/c2cc(C(=O)c3cc(OC)c(OC)c(OC)c3)ccc2OC)cc1,77.9%
27,NC(=O)NC(=O)/C=C/C(=O)OCCCl,95.9%
